Test results reported in the supplement of paper PMC6555819.

Tests used:
Experiment in all cases: PBM binding z-score (relative to random genomic background probes); higher = stronger binding; sequences stand for … in GC…GCGATTGACAGCGTAGAATGAAGG
[1] = test system: RARb homodimer (NR concentration 270 nM)
Summary of the method: (§1)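 Binding z-scores take random background probes as their reference. They come from custom Agilent 4×180K protein-binding microarrays incubated 1 h with ligand-free nuclear receptor dimers, with antibodies against each partner (one per run) detecting binding. Scanned fluorescence was regression-normalized.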

[2] = test system: RARg:RXRa (NR concentration 270 nM, RXRa partner concentration 90 nM)
Summary of the method: as §1

[3] = test system: RARg homodimer (NR concentration 270 nM)
Summary of the method: as §1

[4] = test system: RXRa DBDmut IVT, anti-RXR (DBD mutation: RXRa K156A/R161A, NR concentration 90 nM)
Summary of the method: as §1

[5] = test system: RXRa homodimer (NR concentration 180 nM)
Summary of the method: as §1

[6] = test system: THRa:RXRa (NR concentration 90 nM, RXRa partner concentration 90 nM)
Summary of the method: as §1

[7] = test system: THRa homodimer (NR concentration 90 nM)
Summary of the method: as §1

[8] = test system: VDR homodimer (NR concentration 270 nM)
Summary of the method: as §1

Row | Sequence | PBM binding z-score [1] | PBM binding z-score [2] | PBM binding z-score [3] | PBM binding z-score [4] | PBM binding z-score [5] | PBM binding z-score [6] | PBM binding z-score [7] | PBM binding z-score [8]
1 | AGGCAAAGTTCATCTAGGTAACGTAAGATATGCT | 3.56 | 5.33 | 5.75 | 4.59 | 4.37 | 3.18 | 0.436 | 4.85
2 | CCTACTGGGCCATCAGGTCATCGATATCAACGTT | 2.83 | 2.31 | 2.29 | 0.257 | 1.58 | 3.45 | 3.33 | 1.24
3 | CCTGCTAGGTCAGGGTCAGCTAATCTACAGTATG | 4.16 | 4.45 | 5.23 | 1.37 | 4.03 | 3.48 | 1.81 | 1.01
4 | TCATATAGGTAAAGGTGAAACTCGAACGATATGA | 1.6 | 1.84 | 1.54 | 0.648 | 2.47 | 1.57 | -0.601 | -0.375
5 | CCGACTGGGGCCAGGTTACCATAACGCACAGCCA | 0.918 | 0.349 | 0.638 | -0.672 | 0.426 | 0.785 | 0.378 | -0.444
6 | GCATATAGGTAATACAAGGAGAAAGTCCGATTGT | -0.449 | 0.152 | 0.156 | 0.562 | -0.0159 | 1.9 | -0.606 | -0.234
7 | ATATGTAGGTTACATCTGGGTCATTCAGGCTATG | 3.02 | 3.33 | 2.31 | 0.961 | 2.38 | 3.17 | 1.31 | 1.8
8 | CCTAGCAGGCCAAGCTGGGTCACTCAAGGCTTGA | 2.2 | 1.64 | 1.65 | -0.265 | 1.17 | 3.28 | -0.143 | -0.334
9 | ATACCAACGTGATCGTGAGGTCGTTGATACTAAC | 0.904 | 0.317 | 0.269 | 0.532 | 0.915 | 2.36 | 1.73 | 2.32
10 | CCTACTAGGCCACGAAAGGTCATTGATTCAGTGA | 4.71 | 4.9 | 4.91 | 1.22 | 5.5 | 3.85 | 1.29 | 2.66
11 | CCTTACGGGTCTCTGACAGGTTATAGCATTTGGA | -0.0333 | 0.29 | 0.275 | 0.321 | 0.277 | 0.0789 | -0.175 | -0.188
12 | CGTCCAAGGCCAGAGAGGTCAGTGAATGCCGAGT | 4.2 | 3.05 | 4.27 | 1.06 | 2.22 | 2.77 | 0.817 | 2.55
13 | CATACAGCGTCAGCTAGGCCAGAGTAGGGACGGC | -0.506 | -0.321 | -0.175 | -0.697 | -0.412 | -0.637 | -0.62 | -0.797
14 | GGAACGAGGGCAAGATGATAGCAGAGTTTGATGG | 1.21 | 1.2 | 1.78 | 1.52 | 0.962 | 0.971 | -0.0312 | 1.08
15 | CGGCCAAGGTCAGCAGGTCAGTGAAAGCGACGTG | 5.01 | 6.21 | 6.95 | 2.22 | 5.05 | 3.85 | 1.94 | 1.09
16 | CCTAGCAGGCCAGGGTCACTCACGCATTTCGCTT | 2.64 | 2.79 | 2.22 | 0.414 | 3.32 | 2.63 | 1.32 | 1.73
17 | CGTCCAATGTCAAGGTCAGTGAAAGAGACTCGAA | 3.45 | 3.38 | 4.06 | 1.1 | 2.22 | 2.91 | 2.18 | 1.57
18 | CCGAGTAGGTTATGGGGCGTTCAGGCAACGGTGA | 0.761 | 0.491 | 0.0403 | -0.298 | 0.251 | 0.608 | 0.402 | 0.062
19 | CCTAGCAGGCCAGGGTCACTCCAGCATTTCGCTT | 2.7 | 2.61 | 2.18 | 0.578 | 2.86 | 2.61 | 1.02 | 1.64
20 | CCTTACGGGTCACTCCAGGTTATAGCCTCGGAGT | 3.1 | 4.3 | 4.02 | 1.01 | 4.02 | 5.14 | 0.467 | 1.13
21 | CGAACTAGGTCAGAACAGGACAGTGGAGGATGAT | 2.31 | 2.47 | 3.32 | 0.671 | 1.4 | 3.33 | 0.46 | 0.198
22 | AGAATGAGGTTACCAAATATCAGGGAAACGCTTG | 0.779 | 1.91 | 1.86 | 1.24 | 2.52 | 2.67 | 0.824 | 0.512
23 | TAGCCTAGGCCATTGGGCCAGTATAGTACGCATC | -0.0575 | -0.137 | 0.339 | -1.16 | -0.506 | -0.321 | -0.972 | -0.404
24 | TCTTGCAGATCAAGCAGGTTAAGAAAGCCTGAGT | -0.292 | -0.332 | -0.629 | 0.253 | -0.0969 | 0.0949 | -0.484 | -0.141
25 | TCATATTGGTAAACAGGTGAAAGTCCGTAAGTTA | 0.882 | 0.412 | 0.0109 | 1.5 | 0.951 | 0.634 | 0.5 | 0.487
26 | CCCACTGGGCCAAAAAGGTCATTGATGCCGATAA | 4.44 | 4.8 | 4.56 | 0.161 | 5.23 | 3.02 | 0.878 | 2.74
27 | ATCTGTAGGTTACATCCGGGTCATTCAGGCTATG | 3 | 3.79 | 2.18 | 1.17 | 3.04 | 3.81 | 2.84 | 2.67
28 | AGAATGAGGTTAAGACCAGGGAAACAGAATACAT | 1.01 | 1.97 | 1.33 | 0.973 | 2.47 | 2.48 | 0.691 | 0.514
29 | TCTATTAGTTGATTAGCGCAACCGAAACAGCGGA | -0.343 | 0.177 | -0.0626 | 1.29 | 0.499 | 0.0464 | 0.16 | 0.523
